From article PMC5540273 (PLoS ONE, 2017)

Tests used:
Settings in all cases: concentration: 1 μM, replicates: in singlicate; n = 1
EPHB2 = tested on: EPHB2
EPHB3 = tested on: EPHB3
EPHB4 = tested on: EPHB4
EPHB6 = tested on: EPHB6
ERBB2 = tested on: ERBB2
ERBB3 = tested on: ERBB3
ERBB4 = tested on: ERBB4
ERK1 = tested on: T1, ERK1
T1 construct: gene MAPK3

ERK2 = tested on: T2, ERK2
T2 construct: gene MAPK1

ERK3 = tested on: T3, ERK3
T3 construct: gene MAPK6
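Note: KINOMEscan kinase panel screen.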

Row | Compound | %Inh (EPHB2) | %Inh (EPHB3) | %Inh (EPHB4) | %Inh (EPHB6) | %Inh (ERBB2) | %Inh (ERBB3) | %Inh (ERBB4) | %Inh (ERK1) | %Inh (ERK2) | %Inh (ERK3)
1 | COc1ccc(NC(=O)c2ccc(-c3cc(-c4nnc(C)o4)ccc3C)cc2)cc1 [GW595885] | 10% | 13% | 6% | 0% | 18% | 0% | 7% | 0% | 0% | 0%
2 | O=C(c1ccc(-c2cc(-c3c[nH]nc3-c3ccccn3)ccn2)cc1)N1CCCC1 [GW792479] | 19% | 14% | 17% | 0% | 10% | 57% | 0% | 0% | 32% | 0%
3 | Cl.Cl.c1ccc(-c2cc3ccncc3cc2OC2CCNCC2)cc1 [GSK1122999] | 47% | 17% | 5% | 11% | 10% | 0% | 0% | 0% | 4% | 24%
4 | COc1ccc(NC(=O)Nc2ccc(C)c(-c3ccc(C(=O)Nc4ccncc4)cc3)c2)cc1 [GSK1398475] | 12% | 13% | 13% | 20% | 0% | 0% | 19% | 2% | 0% | 9%
5 | C[C@@H]1CCN(C(=O)CO)C[C@@H]1N(C)c1ncnc2[nH]ccc12 | 0% | 0% | 0% | 17% | 19% | 0% | 11% | 0% | 0% | 14%
